Rango dissoc inh: prevents RanGTP from dissociating the Rango-importin beta complex. Biochemical FRET Rango-importin beta, RanGTP-induced dissociation. Potency, µM (highest dose often 46.1 µM), inactives show at the highest dose activity change, negative = inhibition. O95149+P62826. actives 0.071% (n = 340,000); note: potency is the fitted concentration of half-maximal effect; % of control where 0% means no effect; nearly all actives have a fitted effect of over 45% in size
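Compounds preincubate 5 min with complex of recombinant Rango and importin beta in PBS with 1 mM DTT. Ran (0.6 uM) loaded with 2 mM GTP plus 0.2 uM RCC1 starts dissociation; FRET is recorded 45 min later.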
KCNH2 3.1 block: blocks the human KCNH2 3.1 channel isoform; actives 0.95% (n = 340,000); activity change, % (tested at about 1.8 µM); U2OS KCNH2 3.1, thallium flux FluxOr; active compounds read low;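 active = maximum activity change below -70%; inconclusive = maximum activity change from -70% to -50%; inactive = maximum activity change above -50%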;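 note: thallium influx rate constant from kinetic fluorescence after stimulation buffer; % is set by controls: 0 for no effect and ±100 for the full control effect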
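Steps: virus added to U2OS suspension (4 h, RT, dark); medium with 10% FBS added, cells plated, 37 C overnight; FluxOr/Red40 loading buffer 45 min RT; stimulation buffer, 2 min kinetic read; rate constant normalized.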
KCNH2 WT inh: inhibitors of human wildtype KCNH2 potassium channel; U2OS, BacMam KCNH2, thallium flux FluxOr; active compounds read low; AID 720551; activity change, % at 1.84 µM; Q12809; actives 0.37% (n = 340,000);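 active = maximum activity change below -70%; inconclusive = maximum activity change between -70% and -50%; inactive = maximum activity change above -50%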; note: % is set by controls: 0 for no effect and ±100 for the full control effect
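U2OS cells were transduced with wild-type KCNH2 virus (2.03 x 10^8 / mL) for 4 h at room temperature, then cultured overnight at 37 C. Thallium flux was read with FluxOr dye. Rate constants were normalized to DMSO controls.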
Rango-impB inh: inhibitors of Rango-importin beta complex formation. AID 540263. Q14974. actives 0.031% (n = 340,000). Rango CFP/YFP FRET sensor + importin beta, 45 min. Potency, µM (doses to about 92.2 µM), for the others: at the top dose inhibition of complex formation;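 note: potency is the fitted concentration of half-maximal effect; 0% = DMSO wells and 100% = buffer wells lacking importin beta; nearly all actives have a fitted effect of over 15% in size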
Target sequence (Q14974 whole entry, looked up): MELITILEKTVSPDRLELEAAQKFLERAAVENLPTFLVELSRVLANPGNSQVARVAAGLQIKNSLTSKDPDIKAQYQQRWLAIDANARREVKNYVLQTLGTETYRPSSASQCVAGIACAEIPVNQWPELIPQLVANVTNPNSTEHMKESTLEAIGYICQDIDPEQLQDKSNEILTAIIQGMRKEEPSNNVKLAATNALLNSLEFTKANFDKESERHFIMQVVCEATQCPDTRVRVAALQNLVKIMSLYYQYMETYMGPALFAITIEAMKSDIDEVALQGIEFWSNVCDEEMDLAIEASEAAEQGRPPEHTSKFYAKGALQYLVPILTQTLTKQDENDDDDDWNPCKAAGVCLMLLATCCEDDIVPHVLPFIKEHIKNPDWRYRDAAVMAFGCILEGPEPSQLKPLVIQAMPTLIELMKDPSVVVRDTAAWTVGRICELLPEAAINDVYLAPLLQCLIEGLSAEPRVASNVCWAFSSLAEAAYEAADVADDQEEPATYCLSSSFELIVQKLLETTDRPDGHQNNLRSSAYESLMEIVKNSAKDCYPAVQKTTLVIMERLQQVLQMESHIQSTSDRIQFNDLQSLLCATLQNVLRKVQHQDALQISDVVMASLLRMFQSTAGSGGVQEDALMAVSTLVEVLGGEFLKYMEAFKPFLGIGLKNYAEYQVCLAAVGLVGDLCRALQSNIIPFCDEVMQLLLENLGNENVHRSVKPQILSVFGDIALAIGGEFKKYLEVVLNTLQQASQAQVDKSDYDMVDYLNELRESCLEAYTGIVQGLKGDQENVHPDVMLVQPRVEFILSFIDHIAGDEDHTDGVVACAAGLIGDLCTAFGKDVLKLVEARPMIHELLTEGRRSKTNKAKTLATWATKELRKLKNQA
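FRET biosensor Rango (snurportin 1 IBB between N-terminal EYFP and C-terminal Cerulean), 50 nM in PBS/1 mM DTT/0.02% Tween-20/0.1% BSA, preincubated 5 min RT with compound; 0.125 microM importin beta added, 45 min RT, CFP/YFP FRET ratio read.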
Mm-Cpn inhibitor: M. maripaludis TRiC chaperonin inhibition; AID 504842; purified Mm-Cpn ATPase, ADP Transcreener TR-FRET; Potency, µM (titrated, usually from 76.9 µM), without a hit: at the highest dose activity, negative = inhibition, most hits filed as inhibitors; actives 0.031% (n = 330,000); active = well fitted inhibition curve with a large enough effect; inconclusive = small, poorly fitted or top-dose-only effect; note: potency is the fitted concentration of half-maximal effect; % is set by controls: 0 for no effect and ±100 for the full control effect; nearly all actives have a fitted effect of over 80% in size
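Purified archaeal Mm-CPN (25nM final) preincubated 10 min at 37degC with compound, then 10uM ATP for 30 min at 37degC; ADP measured by HTRF Transcreener TR-FRET; buffer 30 mM TRIS pH 7.4, 100mM KCl, 5mM MgCl2, 1mM DTT.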
CCT chaperon mod: cytosolic chaperonin activity modulation. actives 0.3% (n = 360,000). purified chaperonin ATPase assay, HTRF ADP detection, 30 min. activity change, % (concentration not given with the values), hits read low; in the data active = activity change below about -30%; note: % is set by controls: 0 for no effect and ±100 for the full control effect
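TRiC (40 or 20 nM final, by batch activity) in 30 mM Tris pH 7.4, 100 mM KCl, 5 mM MgCl2, 1 mM DTT was treated with compound at 76 uM single dose, then 10 uM ATP, 30 min at 37 °C. ADP was read by HTRF Transcreener.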
An asterisk follows results filed as active; u = inconclusive; x = no result given. Only some compounds are listed: those with a hit (about 1.4% of all), similar ones and a draw of the others. Unless noted, calls come from the whole dose curve.

SMILES	Rango dissoc inh	KCNH2 3.1 block	KCNH2 WT inh	Rango-impB inh	Mm-Cpn inhibitor	CCT chaperon mod
COC(=O)[C@]12CCCCC=C1N(Cc1cccc3ccccc13)C(=O)[C@H](CC(=O)NCc1ccc(OC)c(OC)c1)C2	x	x	x	x	x	0
COc1ccc(NC(=O)CSc2nnc(CCC(=O)O)c(=O)n2N)cc1	14%	5	x	1%	-2%	-56*
Cn1c(=O)c2sccc2n(Cc2ccccc2)c1=O	1%	-73*	-1	3%	0%	0
O=C(CSCc1ccc(Cl)cc1)Nc1ccc(O)cc1C(=O)O	8%	-4	-4	-3%	-1%	0
NC1(CO)COC(c2ccccc2)OC1 (centres undefined)	x	7	u	x	x	0
CC(=O)c1ccc(OCC(=O)NCc2ccc(F)cc2)cc1	-13%	-8	-5	1%	-2%	-1
Clc1ccc(-c2nc3ccc(Br)cn3c2Cc2ccsc2)cc1	x	x	x	x	x	-2
O=c1oc2ccccc2cc1-c1nc2ccccc2o1	-26%	4	-28	u	-10%	-4
COc1ccc(Oc2nnc(-c3ccc(C)cc3)c3ccccc23)cc1	-4%	-2	-7	4%	1%	-5
O=C(COC(=O)c1cc(=O)[nH]c2ccccc12)c1ccc(Br)cc1	0%	-8	-9	u	0%	-126*
Cc1ccccc1C(=O)Nc1nc(=S)ss1	-11%	15	2	1%	-15%	-57*
CC(C)CN1CCC(=O)N([C@H](COc2ccccc2)Cc2ccccc2)CC1	16%	-90*	-13	-4%	-1%	1
COc1ccc(C)cc1-n1nnnc1SCC1CCCO1 (centres undefined)	-10%	2	-107*	2%	2%	-1
CCCCCN(C(=O)CCC(=O)OCC(=O)N(CC)C1CCCCC1)c1c(N)n(CCCC)c(=O)[nH]c1=O	-14%	6	-1	3%	-1%	-1
CN(C)c1ccc(/C=N/NC(N)=S)cc1[N+](=O)[O-]	-6%	-7	-13	5%	-10%	1
CCC(C)c1ccc(NC(=S)NCc2ccccc2OC)cc1 (centres undefined)	15%	15	-2	-4%	-2%	-1
CC(CN1CCCCC1)OC(=O)c1ccc2c(c1)OCCO2 (centres undefined)	-6%	-3	-6	-3%	0%	2
O=C(COc1ccccc1)Nc1nnc(S(=O)(=O)N2CCCC2)s1	11%	-6	0	-2%	0%	-47*
CCCCNC(=O)CCCCCNS(=O)(=O)c1ccc(OC)cc1	2%	14	29	-5%	2%	-41*
CCN(CC)C(=O)C1=C(C)N(Cc2ccc(F)cc2)C(=O)C(CC(=O)NCCN2CCOCC2)C1 (centres undefined)	x	22	0	x	x	0
CN(Cc1ccccc1)c1ncnc2[nH]ncc12	1%	1	-2	0%	x	-1
Nn1c(SCC(=O)Nc2cccc(F)c2)nnc1C1CCCCC1	-1%	-15	-2	1%	2%	0
CN(C)c1ccc(C=c2c3ccccc3n3c2cc(-c2ccccc2)[n+]3C)cc1	u	15	3	u	x	1
CCCN1CCC(N2CCN(c3ccc([N+](=O)[O-])cc3)CC2)CC1	13%	-79*	-42	0%	1%	-1
CC(=O)N1CCN(S(=O)(=O)c2cccc(C(=O)Nc3ccc(OC(F)F)cc3)c2)CC1	-10%	-6	-5	3%	0%	-39*
SMILES	Rango dissoc inh	KCNH2 3.1 block	KCNH2 WT inh	Rango-impB inh	Mm-Cpn inhibitor	CCT chaperon mod
CCOC(=O)C1(CCOc2ccccc2)CCN(Cc2cc(OC)c3c(c2)OCO3)CC1	-18%	-71*	-32	3%	1%	1
O=C(/C=C/c1ccc(Cl)c([N+](=O)[O-])c1)Nc1ccc(NC(=O)c2ccco2)cc1	-11%	-119*	-36	u	-10%	1
CCN1CCN(c2oc(COc3ccc(Cl)cc3)nc2C#N)CC1	-2%	-83*	22	-2%	-1%	-1
Cc1ccc(-n2nc(C)c3c(C)c(CCC(=O)NCc4ccccc4)c(C)nc32)cc1	-2%	-107*	-4	-2%	-1%	0
CCN(CC)c1ccc(/C=C/C(=O)c2ccc(Br)cc2)cc1	u	u	-167*	u	-2%	-2
O=C(NCCCC(=O)N1CCCCC1)c1ccc(Cl)cc1	-9%	x	2	-1%	0%	-2
COc1ccc(C(=O)NC(=S)N(Cc2ccccc2)Cc2ccccc2)cc1	-12%	-11	-102*	2%	2%	0
COc1cc(/C=C2\SC(=S)N(CCC(=O)N3CCCCC3)C2=O)cc(OC)c1OC	-7%	-8	-9	7%	2%	1
N#Cc1ccccc1S(=O)(=O)Nc1ccc2c(c1)OCCO2	26%	-9	-5	-2%	-1%	1
COc1ccc([C@@H]2OC2(C(N)=O)C(N)=O)cc1	21%	-7	-6	-6%	-2%	-2
CC(C)C[C@H](NC(=O)c1nc[nH]c1C(=O)N1CCN(c2ccccc2)CC1)C(=O)OCc1ccccc1	-19%	-78*	-1	u	-7%	-1
CCSc1nnc(Cc2cc(=O)[nH]c(=O)[nH]2)n1-c1cccc(C)c1	9%	19	7	u	4%	-2
CC(NC(=O)c1cc2c(=O)n(C)c3ccccc3c2n1C)c1ccc2c(c1)OCCO2 (centres undefined)	-16%	-27	-125*	8%	x	-2
CN(Cc1ccccc1)C(NC(=O)c1ccccc1)C(Cl)(Cl)Cl (centres undefined)	-13%	1	-15	-6%	-2%	-39*
CC(NC(=O)c1ccccc1NC(=O)CN1CCc2ccccc2C1)c1ccccc1 (centres undefined)	12%	-29	-1	14%	-7%	1
OC(COC(c1ccc(Cl)cc1)c1ccc(Cl)cc1)CN1CCCC1 (centres undefined)	16%	-112*	-140*	12%	x	-1
CC(C)Cc1ccc(CN2CCC(n3nccc3NC(=O)C3CCCC3)CC2)cc1	1%	-103*	-73*	0%	-4%	1
COc1ccc(CCCNC(=O)C2CCC(=O)N(CC3CCCCC3)C2)cc1 (centres undefined)	11%	-168*	-173*	u	0%	-3
COc1ccc(C(=O)OCC(=O)c2c(N)n(C)c(=O)n(C)c2=O)c(OC)c1OC	1%	-13	4	0%	3%	2
